# Shown are actives, neighbours in structure and some others; about 2.9% of the full set was active somewhere.
# Shn3 3UTR inh = reduction of Shn3 3'UTR firefly luciferase signal, primary screen, Schnurri-3 inhibitor project, cell-based, Clone20 osteoblasts, set 2; inhibition, % at 12.5 µM; Clone20 osteoblast Shn3 3'UTR firefly luciferase, 24 h; actives 0.52% (n = 360,000);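 active = mean inhibition of at least 75% with every replicate also reaching 75%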;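 note: 0% = median of neutral control wells and 100% = pilot-screen positive control compound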
# Peg3 promoter = Peg3 promoter-driven luciferase inhibitors, primary screen, cell-based, HeLa, luciferase luminescence; HeLa PEG-Prom luciferase reporter, overnight; inhibition, % at 20 µM; actives 1.7% (n = 360,000); AID 588405, 2011;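 active = inhibition of at least 50% at 20 µM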
# KKLEB cytotox = cytotoxicity in KKLEB CF airway cells, primary screen, cytotoxicity control for CF NF-kB inhibitor project, cell-based, uHTS, fluorescence assay plates. KKLEB CF airway cells viability, ATPlite luminescence, overnight; hits give low values; cells stimulated with P. aeruginosa culture filtrate. activity change (cytotoxicity), % at 5 µM. actives 0.36% (n = 360,000). AID 602141, 2011;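 active = corrected activity change at or below -50% at 5 µM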
# LMP1 NFkB inh = EBV LMP1-driven NF-kappaB luciferase reporter inhibitors, primary screen, cell-based, luminescence, single point; LMP1-induced NF-kappaB luciferase reporter cells; AID 504558, 2011; actives 0.69% (n = 350,000); inhibition, % at 12.5 µM; in the data active = inhibition above about 41%;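 note: 0% = neutral control wells and 100% = reference inhibitor control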
# TRPM1 prom inh = inhibitors of MITF-dependent TRPM1 promoter reporter, primary screen, cell-based, SK-MEL-5, single point, luciferase; SK-MEL-5 TRPM1 promoter luciferase, 24 h; actives 0.83% (n = 330,000); inhibition, % at 12.5 µM;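 active = mean inhibition across replicates of 60% or more, whatever share of single replicates reaches that level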
# CF NFkB inh = inhibitors of PAF-induced NF-kB signaling, primary screen, cell-based, GFP fluorescence, uHTS; AID 588850, 2011; KKLEB NF-kB-GFP reporter, GFP fluorescence overnight; inhibition, % at 5 µM; actives 0.86% (n = 360,000);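 active = at least 50% inhibition at 5 µM, scaled per plate between neutral and stimulator controls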;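 note: PAF is a Pseudomonas aeruginosa culture filtrate used as stimulus; plate controls were PAF-stimulated DMSO wells for no effect and unstimulated DMSO wells for full effect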
# CF NFkB conf = inhibitors of PAF-induced NF-kB signaling, retest, confirmation, cell-based, GFP fluorescence, single concentration. shares compounds with CF NFkB inh. KKLEB CF airway cells, overnight. inhibition, % at 5 µM. actives 64% (n = 1,300). AID 602472, 2012; in the data active = inhibition above about 40%;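 note: stimulus PAF is a Pseudomonas aeruginosa filtrate and not platelet activating factor; plate controls were DMSO wells with stimulus for no effect and unstimulated DMSO wells for full effect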
# * marks the source's active call; other numbers are inactive results; . = not tested or not shown; ! = not active in a repeat.
SMILES,Shn3 3UTR inh,Peg3 promoter,KKLEB cytotox,LMP1 NFkB inh,TRPM1 prom inh,CF NFkB inh,CF NFkB conf
NC(=O)c1sc2nccc(Nc3ccccc3)c2c1N,-8,-41,4,65*,-19,73*,73*
CN(C)/C=C/C(=O)/C=C/c1ccc(Cl)cc1,-31,-152,-9,-15,-50,23,.
O=C(/C=C/c1ccco1)NC(=S)Nc1nc(-c2ccc(Cl)cc2)cs1,-1,-25,-18,-7,-19,19,.
CNC(=O)c1cn2c3c(ccc(Cl)c3c1=O)OC(C)C2 (centres undefined),11,-60,-2,-4,15,-8,.
CCOC(=O)c1sc(=S)n(-c2ccc(OC)cc2)c1C,-27,14,1,.,.,1,.
CCOC(=O)C1(COCc2ccccc2)CCCCC1=O (centres undefined),14,17,-15,1,.,11,.
CC1(Cc2ccc(F)cc2)C(=O)Nc2ccc(-c3cccnc3)cc21 (centres undefined),31,14,3,.,.,67*,74*
Cc1cn(-c2cc(C(=O)Nc3ccc(C)c(NC(=O)C(=O)c4c[nH]c5ccccc45)c3)cc(C(F)(F)F)c2)cn1,25,29,0,-1,12,50*!,21
COc1ccc(-c2c([C@H]3[C@H]4C=CC[C@@H](C)[C@@H]4C(=O)N3Cc3ccccc3)ccc3ccccc23)cc1OC,45,-2,-24,16,12,62*,46*
Oc1c(N=NC(=S)Nc2ccccc2F)c2ccccc2n1Cc1ccc(Cl)cc1,50,16,-20,39,16,21,.
COc1ccc(C2CNC(=O)C2)cc1OC1CCCC1 (centres undefined),-10,-10,-14,5,-12,52*,55*
O=C(/C=C/c1cccc([N+](=O)[O-])c1)Nc1cccc(NC(=O)c2ccco2)c1,-2,20,-4,12,-12,0,.
Clc1cccc(Nc2nc(-c3ccncc3)nc3ccccc23)c1,12,83*,-42,-5,5,64*,-40
CC(C)NC(=O)C1(C)CCN1C(=O)c1ccccc1 (centres undefined),-7,13,1,.,.,9,.
Cc1cccc(N2CCN(C(=O)c3ccc(S(=O)(=O)N(C)c4ccccc4)cc3)CC2)c1C,16,35,-31,8,18,54*,44*
Cc1cc(C(=O)NNC(=O)c2ccccc2F)c2ccccc2n1,-22,6,15,3,1,-12,.
O=C(CCN1C(=O)c2ccccc2C1=O)Oc1ccc2ccccc2c1,-5,4,-2,-1,-5,-8,.
COc1ccc(NC(=O)C2Cc3c(-c4cccc(NC(C)=O)c4)ccnc3O2)cc1 (centres undefined),-13,4,-17,.,.,10,.
COc1cccc(C(=O)N2CCCc3ccccc32)c1,16,9,-50,10,-10,54*,10
CCOC1=C2[C@@H](CN(S(=O)(=O)c3ccc(C)cc3)[C@H]2c2ccccc2F)[C@H]2C(=O)N(C3CCCCC3)C(=O)[C@H]2C1,8,9,-2,.,.,15,.
COc1nc(-c2ccc(C)cc2)ccc1-c1noc(-c2cccnc2)n1,11,-14,-32,0,4,53*,19
CC1CCN(CC(CS(=O)(=O)c2ccc([N+](=O)[O-])cc2)N2CCC(C)CC2)CC1 (centres undefined),-29,108*,-42,-2,84*,96*,88*
CCNC(=O)C1(C)CCCN(Cc2ccc(-c3ccccc3)o2)C1 (centres undefined),10,-10,-3,.,.,58*,63*
